“And” between values parts separate entries of the source, which are not always exact repeats. Equal entries are not always repeated. Inconclusive results are not listed. A call without a number means that no potency is given here. The source made the active and inactive calls. Unless noted, the call rests on the fitted dose curve; in most records, active means well fitted curve in the direction sought with a large enough effect in the repeat runs; inconclusive means weak or mixed curves; inactive means no such curve, though single readings can be large; an effect the other way counts as inactive or inconclusive.
System: not listed separately
Test: qHTS assay to identify small molecule antagonists of the retinoic acid receptor (RAR) signaling pathway (AID 1159552; further: nearly all actives have a fitted effect of over 50% in size; further: potency means the concentration at half of the fitted maximal effect)
Conditions: C3RL4 RARE luciferase reporter, retinol-stimulated, 6 h; series mostly up to 92.4 µM
How it was run: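 Luminescence from a RARE luciferase reporter in C3RL4 cells served as read-out. Cells received compounds together with 1 uM final retinol and incubated 6 hr at 37 C before detection reagent was added for 30 min at room temperature.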

Compound	Potency
Oc1ccc2cc(SSc3ccc4cc(O)ccc4c3)ccc2c1	7.7 µM (active) and 12.2 µM (active)
Oc1ccc(C2(c3ccc(O)cc3)CC3CC2C2CCCC32)cc1 (stereo unspecified)	46.6 µM (active)
Cc1ccc(O)c2ncccc12	inactive
CC[C@@]1(O)C(=O)OCc2c1cc1n(c2=O)Cc2cc3c(CN(C)C)c(O)ccc3nc2-1	3.76 µM (active)
Clc1ccc2nsnc2c1NC1=NCCN1	inactive
Nc1cc(C(F)(F)F)ccc1S	6.68 µM (active)
O=CC=C(c1ccccc1)c1ccccc1	inactive
CN(C)c1ccc(SC#N)cc1	9.69 µM (active)
C/C(=C(/OCCOc1ccc(Cl)cc1)c1ccc(Cl)cc1Cl)n1ccnc1	inactive
CN(C)C(=O)C1(N2CCCCC2)CCN(CC[C@@]2(c3ccc(Cl)c(Cl)c3)CN(C(=O)c3ccccc3)CCO2)CC1	28.6 µM (active)
CSc1cnc(C)cn1	inactive

System: not listed separately
Test: qHTS assay to identify small molecule agonists of the retinoic acid receptor (RAR) signaling pathway (AID 1159553)
Conditions: C3RL4 RARE luciferase reporter, agonist, 6 h; series mostly up to 73.3 µM
How it was run: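 Luminescence from a RARE-driven luciferase reporter in C3RL4 cells served as the read-out, measured after 30 min with detection reagent at room temperature. Compounds in DMSO were applied for 6 hr at 37 C following overnight seeding.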

Compound	Potency
OCc1c[nH]c2ccccc12	inactive
O=C(OC[C@H]1O[C@@H](OC(=O)c2cc(O)c(O)c(OC(=O)c3cc(O)c(O)c(O)c3)c2)[C@H](OC(=O)c2cc(O)c(O)c(OC(=O)c3cc(O)c(O)c(O)c3)c2)[C@@H](OC(=O)c2cc(O)c(O)c(OC(=O)c3cc(O)c(O)c(O)c3)c2)[C@@H]1OC(=O)c1cc(O)c(O)c(OC(=O)c2cc(O)c(O)c(O)c2)c1)c1cc(O)c(O)c(OC(=O)c2cc(O)c(O)c(O)c2)c1	inactive
Cc1c(C)c2c(c(C)c1OC(=O)CCC(=O)O)CC[C@@](C)(CCC[C@H](C)CCC[C@H](C)CCCC(C)C)O2	inactive
CC[C@@]1(O)C(=O)OCc2c1cc1n(c2=O)Cc2cc3c(CN(C)C)c(O)ccc3nc2-1	inactive
Clc1ccc2nsnc2c1NC1=NCCN1	inactive
CN(C)c1ccc(SC#N)cc1	inactive

System: not listed separately
Test: qHTS assay to identify small molecule antagonists of the estrogen related receptor (ERR) signaling pathway - cell viability counter screen (AID 1224818);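 further: viability measured after 17.5 h of compound exposure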
Conditions: ERR reporter cell line viability counter screen; series mostly up to 46.1 µM
How it was run: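 Multiplexed counter screen to separate cytotoxic compounds from true ERR modulators. ERR cells received DMSO-dissolved compounds after a 6 h pre-incubation, were exposed 17.5 h at 37 C, then assayed with CellTiter-Fluor fluorescence.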

Compound	Potency
CCCCC(CC)COC(=O)c1ccccc1C(=O)O (stereo unspecified)	inactive
OCc1c[nH]c2ccccc12	inactive
Clc1ccc2nsnc2c1NC1=NCCN1	inactive

System: not listed separately
Test: qHTS assay to identify small molecule antagonists of the estrogen related receptor (ERR) signaling pathway (AID 1224819; further: nearly all actives have a fitted effect of over 50% in size; further: potency means the concentration at half of the fitted maximal effect)
Conditions: ERR reporter cell line, luciferase inhibition; series mostly up to 46.1 µM
How it was run: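 Seed ERR cells 2,000/well; rest 6 h at 37 C/5% CO2; pin compounds in DMSO; incubate 18 h at 37 C; add One-Glo; wait 30 min at room temperature; measure luminescence.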

Compound	Potency
CCCCC(CC)COC(=O)c1ccccc1C(=O)O (stereo unspecified)	inactive
CC(=O)N1CCN(c2ccc(OC[C@H]3CO[C@](Cn4ccnc4)(c4ccc(Cl)cc4Cl)O3)cc2)CC1	9.08 µM (active)
CC[C@@]1(O)C(=O)OCc2c1cc1n(c2=O)Cc2cc3c(CN(C)C)c(O)ccc3nc2-1	0.75 µM (active)
Clc1ccc2nsnc2c1NC1=NCCN1	inactive

System: not listed separately
Test: qHTS assay to identify small molecule agonists of the estrogen related receptor (ERR) signaling pathway (AID 1224820)
Conditions: ERR reporter cell line, luciferase agonist mode; series mostly up to 46.1 µM
How it was run: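 Quantitative HTS of the LOPAC library used NTP ERR reporter cells treated 18 h at 37 C. Signal is luminescence after One-Glo addition and a 30 min room-temperature incubation.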

Compound	outcome
CCCCC(CC)COC(=O)c1ccccc1C(=O)O (stereo unspecified)	inactive
CC(=O)N1CCN(c2ccc(OC[C@H]3CO[C@](Cn4ccnc4)(c4ccc(Cl)cc4Cl)O3)cc2)CC1	inactive
OCc1c[nH]c2ccccc12	inactive
CC[C@@]1(O)C(=O)OCc2c1cc1n(c2=O)Cc2cc3c(CN(C)C)c(O)ccc3nc2-1	inactive
Clc1ccc2nsnc2c1NC1=NCCN1	inactive

System: estrogen-related receptor alpha (ERRalpha) with PGC-1alpha coactivator, human
Test: qHTS assay to identify small molecule antagonists of the estrogen related receptor signaling pathway with the pleiotropic PPARgamma coactivator (PGC) (AID 1224821; calls by dose curve; further: nearly all actives have a fitted effect of over 50% in size; further: potency means the concentration at half of the fitted maximal effect)
Conditions: ERR/PGC reporter cell line, luciferase, antagonist mode; series mostly up to 46.1 µM
How it was run: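 Quantitative HTS for antagonism: PGC/ERR cells received compounds after 6 h attachment and were incubated 18 h at 37 C, with luminescence (One-Glo) as the endpoint.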

Compound	Potency
CCCCC(CC)COC(=O)c1ccccc1C(=O)O (stereo unspecified)	inactive
CC(=O)N1CCN(c2ccc(OC[C@H]3CO[C@](Cn4ccnc4)(c4ccc(Cl)cc4Cl)O3)cc2)CC1	29.8 µM (active)
OCc1c[nH]c2ccccc12	inactive
Clc1ccc2nsnc2c1NC1=NCCN1	inactive

System: not listed separately
Test: qHTS assay to identify small molecule antagonists of the estrogen related receptor signaling pathway with the pleiotropic PPARgamma coactivator (PGC) cell viability counter screen (AID 1224822;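 further: viability read after 17.5 h compound exposure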)
Conditions: ERR/PGC reporter cell line viability counter screen; series mostly up to 46.1 µM
How it was run: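 Cells: PGC/ERR, 2,000/well, 1536-well format. Pre-incubation 6 h, 37 C/5% CO2. Compound exposure 17.5 h, 37 C. Detection: CellTiter-Fluor, 30 min, fluorescence.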

Compound	Potency
CCCCC(CC)COC(=O)c1ccccc1C(=O)O (stereo unspecified)	inactive
OCc1c[nH]c2ccccc12	inactive
Clc1ccc2nsnc2c1NC1=NCCN1	inactive

System: not listed separately
Test: qHTS assay to identify small molecule agonists of the estrogen related receptor signaling pathway with the pleiotropic PPARgamma coactivator (PGC) (AID 1224823)
Conditions: ERR/PGC reporter cell line, luciferase agonist mode; series mostly up to 46.1 µM
How it was run: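 Cell-based luciferase assay in the NTP-supplied PGC/ERR line, 2,000 cells/well; 18 h compound exposure at 37 C, luminescence after One-Glo.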

Compound	outcome
CCCCC(CC)COC(=O)c1ccccc1C(=O)O (stereo unspecified)	inactive
CC(=O)N1CCN(c2ccc(OC[C@H]3CO[C@](Cn4ccnc4)(c4ccc(Cl)cc4Cl)O3)cc2)CC1	inactive
OCc1c[nH]c2ccccc12	inactive
CC[C@@]1(O)C(=O)OCc2c1cc1n(c2=O)Cc2cc3c(CN(C)C)c(O)ccc3nc2-1	inactive
Clc1ccc2nsnc2c1NC1=NCCN1	inactive
